Reference: PubChem BioAssay AID1159580 (chemical genetic matrix, 2015)
In all, about 5,500 compounds went through this assay and about 2,000 (36%) were called active. Roughly 18% stayed inconclusive and do not appear here. Cut-off read from the data, not from the text of the source: active = normalized growth mostly below about 0.91 (no sharp cut-off); inconclusive = no clear call, values can overlap the other calls; inactive = mostly above about 0.92. The list shows a part of the results.

Experiment: chemical genetic growth profiling, strain panel (AID 1159580);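 note: tested at 20 µM; growth read once vehicle control cultures reached saturation at 30 °C; 1 = growth at the plate median or of vehicle wells; lower values mean less growth of the strain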
Settings: S. cerevisiae deletion strains, growth OD

Measured: normalized growth

CC(=O)c1c(O)cc(O)cc1O
inactive: locus YAL021C, strain ccr4, active compounds read low 1.04 | locus YAL026C, strain drs2, active compounds read low 0.987 | locus YAL030W, strain snc1, active compounds read low 0.981 | locus YBL061C, strain skt5, active compounds read low 0.985 | locus YBR009C, strain hhf1, active compounds read low 1.02 | locus YBR023C, strain chs3, active compounds read low 0.995 | locus YBR171W, strain sec66, active compounds read low 0.964 | locus YBR231C, strain swc5, active compounds read low 0.947 | locus YBR279W, strain paf1, active compounds read low 0.991 | locus YCL011C, strain gbp2, active compounds read low 0.978 | locus YCL016C, strain dcc1, active compounds read low 1.03 | locus YCL061C, strain MRC1, active compounds read low 1 | locus YCL069W, strain vba3, active compounds read low 0.949 | locus YCR088W, strain abp1, active compounds read low 0.967 | locus YDL005C, strain med2, active compounds read low 0.97 | locus YDL040C, strain nat1, active compounds read low 0.973 | locus YDR001C, strain nth1, active compounds read low 0.981 | locus YDR069C, strain doa4, active compounds read low 0.937 | locus YDR137W, strain rgp1, active compounds read low 1.01 | locus YDR159W, strain sac3, active compounds read low 0.967 | locus YDR195W, strain ref2 0.914 | locus YDR297W, strain sur2, active compounds read low 0.982 | locus YDR334W, strain swr1, active compounds read low 0.96 | locus YDR335W, strain msn5, active compounds read low 0.973 | locus YDR392W, strain spt3, active compounds read low 0.952 | locus YEL003W, strain gim4, active compounds read low 0.979 | locus YEL037C, strain rad23, active compounds read low 0.974 | locus YEL061C, strain CIN8 (second series), active compounds read low 0.961 | locus YER015W, strain faa2, active compounds read low 0.988 | locus YER016W, strain bim1, active compounds read low 0.972 | locus YER111C, strain swi4, active compounds read low 0.975 | locus YER155C, strain BEM2 (second series), active compounds read low 0.969 | locus YFR010W, strain ubp6, active compounds read low 0.948 | locus YGL167C, strain pmr1, active compounds read low 0.992 | locus YGL173C, strain kem1, active compounds read low 0.993 | locus YGL227W, strain vid30, active compounds read low 0.968 | locus YGL240W, strain doc1, active compounds read low 0.981 | locus YGL253W, strain hxk2, active compounds read low 0.938 | locus YHR013C, strain ard1, active compounds read low 0.985 | locus YHR027C, strain rpn1, active compounds read low 0.997 | locus YHR030C, strain SLT2, active compounds read low 0.986 | locus YHR079C, strain IRE1, active compounds read low 0.974 | locus YHR142W, strain chs7, active compounds read low 0.988 | locus YJL092W, strain hpr5, active compounds read low 0.978 | locus YJL095W, strain BCK1 (second series), active compounds read low 0.981 | locus YJL095W, strain BCK1, active compounds read low 0.992 | locus YJL115W, strain asf1, active compounds read low 0.999 | locus YJL129C, strain trk1, active compounds read low 0.977 | locus YJL154C, strain vps35, active compounds read low 0.973 | locus YJL164C, strain tpk1, active compounds read low 1.02 | locus YJL166W, strain qcr8, active compounds read low 0.989 | locus YJL187C, strain SWE1, active compounds read low 0.99 | locus YJR066W, strain TOR1, active compounds read low 0.952 | locus YKL160W, strain elf1, active compounds read low 1.03 | locus YKR026C, strain gcn3, active compounds read low 0.948 | locus YKR091W, strain srl3, active compounds read low 0.988 | locus YLL001W, strain dnm1, active compounds read low 0.978 | locus YLL026W, active compounds read low 0.998 | locus YLL041C, strain sdh2, active compounds read low 0.983 | locus YLR027C, strain aat2, active compounds read low 0.993 | locus YLR113W, strain HOG1, active compounds read low 0.97 | locus YLR221C, strain rsa3, active compounds read low 0.955 | locus YLR258W, strain gsy2, active compounds read low 0.989 | locus YLR262C, strain YPT6 (second series), active compounds read low 1.06 | locus YLR320W, strain mms22, active compounds read low 0.978 | locus YLR342W, strain FKS1, active compounds read low 0.978 | locus YLR357W, strain rsc2, active compounds read low 0.982 | locus YLR370C, strain arc18, active compounds read low 0.961 | locus YLR384C, strain iki3, active compounds read low 0.973 | locus YML120C, strain ndi1, active compounds read low 0.998 | locus YMR058W, strain fet3, active compounds read low 0.975 | locus YMR125W, strain sto1, active compounds read low 0.958 | locus YMR129W, active compounds read low 0.978 | locus YMR205C, strain PFK2, active compounds read low 1.03 | locus YMR231W, strain pep5, active compounds read low 0.968 | locus YNL071W, strain lat1, active compounds read low 0.984 | locus YNL183C, strain NPR1, active compounds read low 0.938 | locus YNL209W, strain ssb2, active compounds read low 0.997 | locus YNL248C, strain rpa49, active compounds read low 1.01 | locus YNL322C, strain KRE1 (second series), active compounds read low 0.99 | locus YNR049C, strain mso1, active compounds read low 0.978 | locus YOR001W, strain rrp6, active compounds read low 0.922 | locus YOR070C, strain gyp1, active compounds read low 0.988 | locus YOR080W, strain dia2, active compounds read low 0.962 | locus YOR083W, strain WHI5, active compounds read low 1.03 | locus YOR106W, strain vam3, active compounds read low 1.04 | locus YOR231W, strain MKK1, active compounds read low 0.982 | locus YOR265W, strain rbl2, active compounds read low 0.976 | locus YOR270C, strain vph1, active compounds read low 1.01 | locus YOR290C, strain snf2, active compounds read low 1.03 | locus YPL051W, strain arl3, active compounds read low 0.965 | locus YPL078C, strain atp4, active compounds read low 1.03 | locus YPL106C, strain sse1, active compounds read low 0.958 | locus YPL240C, strain hsp82, active compounds read low 0.979 | locus YPL256C, strain CLN2, active compounds read low 0.973
